The values that follow come from ChEMBL document CHEMBL3988442, “University of Dundee, Small-Polar-MMV Screening Library” (2021).

About 13,000 (27%) of roughly 48,000 compounds showed an effect of 50% or more. This is one part of the list.

The assay has as its system Wolbachia pipientis. Description: Anti-Wolbachia Cell-Based Screen. It counts as functional. Further details: scale not given: in the data most compounds retested in dose-response had high values. To be noted: 5 µM.
In the case of `CCc1nccn1C1CCCN(C(=O)Cc2n[nH]c3ccccc23)C1` (stereo unspecified), the “Percent Effect” value is -2.139%. For `CN(C)c1cccc(C2CCN(c3ncccn3)CC2)n1`, the “Percent Effect” value worked out at 105.5%. In the case of `CN(C)C(=O)CN(C)C(=O)c1cnc(Cc2ccc(F)cc2)s1`, the “Percent Effect” value is -0.8881%. On to `O=C1NCC2(CCCN(C(=O)c3ccc4c(c3)OCCO4)CC2)O1` (stereo unspecified), for which the “Percent Effect” value was 12.75%. The same measure for `CNC(=O)CS(=O)(=O)Cc1ccc(OC)c(F)c1`: -52.3%. As for `FC(F)(F)CCN(Cc1ccon1)C1CCCC1`, the “Percent Effect” value is 5.052%. With `O=C(NC1CC1)N1CCOCC2(C1)CN(c1ccccc1)C(=O)CO2` (stereo unspecified), the “Percent Effect” value turned out to be 106.4%.

For the compound `Cc1nc(CN2CCCC2c2nc(C(C)C)no2)cs1` (stereo unspecified), the “Percent Effect” value is recorded as -7.461%. The same measure for `c1ccc(COC2CCN(c3cncc(-n4cccn4)n3)CC2)cc1`: 1.342%. Consider `O=C(C1CCN(c2snc3ccccc23)CC1)N1CCCCCC1`, for which the “Percent Effect” value was 0.1158%. The same measure for `Cc1cc(-c2nccn2CCN2CCCCC2CO)oc1C` (stereo unspecified): 12.23%; for `O=C(O)C(F)(F)F.O=C([C@H]1CC[C@@H]2[C@@H](CCN2Cc2ccc(F)cc2)O1)N1CCCO1`: -3.999%.

With `O=C(O)C(F)(F)F.O=C1COC2(CCN(Cc3ccco3)CC2)CN1CCn1cccn1`, the “Percent Effect” value is on record as 4.018%. The value for `COc1ccc(C2(NCc3c(C)nc4c(C)cccn34)CCCC2)cc1.O=C(O)CC(O)(CC(=O)O)C(=O)O` was 147.1%; that for `Cn1cc(CN2CC[C@H]3O[C@H](C(=O)NCc4ccco4)CC[C@H]32)cn1.O=C(O)C(F)(F)F` was -21.14%. The same measure for `Cc1noc([C@@H]2C[C@H]3OCC[C@H]3N(S(C)(=O)=O)C2)n1`: 0.371%; for `CN1[C@@H](c2ccccc2)[C@@H](C(=O)NCC2CCOCC2)C[C@@]1(C)C(=O)O`: -0.5583%. The value for `Cc1nnc(-c2cccc(N3CCC(NC4CCSC4)CC3)c2)s1` (stereo unspecified) was -9.983%.

As for `Cc1nn(C)cc1-c1ccnc(N(C)Cc2cccs2)n1`, the “Percent Effect” value was -35.4%. Consider `COc1ccc(C(=O)N2CCCC3(CCCC(=O)N3C)C2)cc1` (stereo unspecified), for which the “Percent Effect” value is 91.19%. On to `CN(C)C(=O)NCC(=O)N(C)Cc1cc(-c2ccccc2)no1`, for which the “Percent Effect” value is 2.31%. In the case of `Cc1cnn(CCCOc2ccc3c(c2)OCO3)c1`, the “Percent Effect” value is -11.3%.

For `Cn1cnnc1C1CCCN(C(=O)c2ccc3c(c2)OCCO3)C1` (stereo unspecified), the “Percent Effect” value is recorded as -7.071%.

Turning to `O=C(NCCCNC(=O)c1ccccc1)Nc1ccc(F)cc1F`, the “Percent Effect” value is reported as 98.16%. In the case of `N#Cc1cccc(S(=O)(=O)Nc2c(F)cccc2N2CCCC2)c1`, the “Percent Effect” value was -6.503%. In the case of `N#CC1(NC(=O)c2ccn(-c3ccccc3Cl)n2)CCSC1` (stereo unspecified), the “Percent Effect” value is reported as -6.951%. `O=C(NC[C@H]1OC[C@@H](NC2CCCCC2)[C@@H]1O)Nc1ccccc1`: the “Percent Effect” value is reported as 2.791%.

With `O=C(c1ccc[nH]1)N1CCOCC2(C1)CN(c1ccccc1)C(=O)CO2` (stereo unspecified), the “Percent Effect” value is given as 99.07%. Turning to `CC(=O)N1CCN(C(=O)c2cnn(-c3ccccc3Cl)c2)CC1`, the “Percent Effect” value came out at -0.729%. In the case of `CC(=O)Nc1ccc(Cl)c(C(=O)N(C)Cc2nc(C)c[nH]2)c1`, the “Percent Effect” value is given as -7.642%. The value for `Cc1nnc(CN2CCN(C)C3(CCNC(=O)CC3)C2)s1` (stereo unspecified) was -6.186%; that for `Cc1nccn1CCC1CCCCN1Cc1ccncc1` (stereo unspecified) was 6.487%. As for `N#Cc1ccc(OCC(O)CN2CCC(Cn3cccn3)CC2)cc1` (stereo unspecified), the “Percent Effect” value is recorded as 137.4%. Turning to `Cc1cnn(CC(=O)Nc2cc(-n3nnnc3C3CC3)ccc2F)c1`, the “Percent Effect” value is -3.572%. With `CN(C)C(=O)NCc1ncn2c1CN(S(C)(=O)=O)CCC2`, the “Percent Effect” value is given as 2.726%. Take `Cc1cncc(C(=O)N2CCNCC2C(=O)NCc2ccncc2)c1` (stereo unspecified): the “Percent Effect” value is listed as -0.08971%. The value for `O=C(Cc1ccsc1)NCC1Cn2nnc(-c3ccoc3)c2CO1` (stereo unspecified) was -0.8336%; that for `CC(NC(=O)Cn1cc(C(N)=O)c(-c2ccccc2)n1)C1CC1` (stereo unspecified) was 6.248%. Turning to `Cc1ccsc1CCNC(=O)CCC(=O)NC1CCCC1`, the “Percent Effect” value was determined as -4.731%. With `Cc1ccc(S(=O)(=O)N2CCC(O)(CN(C)C)C2)cc1` (stereo unspecified), the “Percent Effect” value was 128.7%.

Regarding `NC(=O)C1CN(Cc2c[nH]cn2)CCN(C2CCOCC2)C1` (stereo unspecified), the “Percent Effect” value is given as -9.995%. Take `Cc1cccc(CN2C[C@@H](F)[C@@H](OCc3nc4ccccc4[nH]3)C2)n1`: the “Percent Effect” value was determined as -1.113%. On to `COc1ccc(NC(=O)C(c2ccc(OC)cc2)N2CCOCC2)cc1` (stereo unspecified), for which the “Percent Effect” value turned out to be 109.2%. Consider `O=C1NC(c2ccccc2)=N[C@@]12CC[C@@H]1CN(Cc3cccnc3)C[C@@H]12`, for which the “Percent Effect” value was 0.6919%. As to `c1ccc2c(c1)CCN(c1ncnc3sc4c(c13)CCNC4)C2`, the “Percent Effect” value is -22.34%. The same measure for `CCOC(=O)CC1CCCCN1C(=O)CCc1cc(Cl)no1` (stereo unspecified): -3.772%; for `O=C(NCCCO)Nc1cnc2cc(Cl)ccc2c1O`: 96.93%; for `Cc1sc2nc(SC(C)c3nc(C(C)(C)C)no3)nc(N)c2c1C` (stereo unspecified): 10.97%. For `CC(C)CN(Cc1nnc(-c2ccco2)o1)CC(C)C`, the “Percent Effect” value is -6.92%. Take `COCCNC(=O)[C@H]1CC[C@@H]2[C@@H](CCN2c2ncc(F)cn2)O1.O=C(O)C(F)(F)F`: the “Percent Effect” value is 0.7223%.

As to `O=C(Nc1ccnc2ccnn12)c1ccc(NC2CC2)nc1`, the “Percent Effect” value came out at -6.003%. As to `CNC(=O)COc1ccccc1CNCc1c(C)noc1C`, the “Percent Effect” value was -55.32%. As for `CC(=O)N1CCC(N2CCOC(CC3CCCCC3)C2)CC1` (stereo unspecified), the “Percent Effect” value is -12.42%. `Cc1c(C(=O)NCCC(=O)N2CCCC2)cccc1-c1ccccn1`: the “Percent Effect” value came out at 102.1%. The value for `Cn1cc(C2=NOC(C(=O)NC3(c4cccc(F)c4)CCCC3)C2)cn1` (stereo unspecified) was 105.1%. The value for `Cc1cc(CNS(=O)(=O)CCCC#N)ccc1N(C)C` was 89.17%; that for `Cc1ccc2cc(CNCCCO)c(=O)[nH]c2c1` was -12.61%; that for `CCOc1nnc(CN2CCC(N(C)Cc3noc(C)n3)C2)s1` (stereo unspecified) was 5.667%. For the compound `O=C(NCCNc1ncccn1)c1cnc(-c2ccccc2)nc1`, the “Percent Effect” value was 9.369%. Turning to `Cc1cc(C2CCCN(C(=O)c3cnn(C)c3)C2)ccn1` (stereo unspecified), the “Percent Effect” value was -11.66%. The value for `COCCN(Cc1cccc(C#N)c1)Cc1nnsc1Cl` was 9.531%; that for `CC(C)n1ccnc1C1CCCN(c2nc3ccccc3s2)C1` (stereo unspecified) was 8.79%; that for `CC(=O)N1CCCC(C(=O)NCCc2ccc(F)c(Br)c2)C1` (stereo unspecified) was 78.71%.

As to `CN(C)C[C@@H]1[C@H]2CN(C(=O)c3cc(=O)[nH]c4ccc(F)cc34)C[C@@H]12`, the “Percent Effect” value was -6.499%. In the case of `Cn1cc(CN2CCc3nc4ccccc4c(=O)n3CC2)cn1`, the “Percent Effect” value is given as 97.31%. As for `COCC1CN(C(=O)C2=CCCC2)Cc2cnn(CC3CC3)c21` (stereo unspecified), the “Percent Effect” value is recorded as -0.9151%.
